Compound activity (PubChem)
TLR9-MyD88 inh – TLR9-MyD88 interaction inhibition; Q9NR96+Q99836; CHO BLA complementation TLR9-MyD88, CCF4 FRET ratio; inhibition, % at 4.98 µM; 340,000 tested, 0.21% active; AID 504734;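 active = inhibition above the mean over all tested compounds plus 3 SD, cut at about 21% in these data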
NOD2-RIPK2 inh – blocks binding of human NOD2 to RIPK2; O43353; CHO BLA complementation NOD2-RIPK2, CCF4 ratio; inhibition, % at 4.98 µM; 360,000 tested, 0.38% active; AID 624267; in the data active = inhibition above about 21%
TLR4-MyD88 BLA – blocks binding of human TLR4 to MyD88 | O00206+Q99836 | HeLa CL3-4 TLR4/MyD88 BLA complementation, FRET ratio | inhibition, % at 8.4 µM | 200,000 tested, 0.18% active | AID 861; in the data active = inhibition above about 25%
Target sequence (O00206 whole entry, looked up): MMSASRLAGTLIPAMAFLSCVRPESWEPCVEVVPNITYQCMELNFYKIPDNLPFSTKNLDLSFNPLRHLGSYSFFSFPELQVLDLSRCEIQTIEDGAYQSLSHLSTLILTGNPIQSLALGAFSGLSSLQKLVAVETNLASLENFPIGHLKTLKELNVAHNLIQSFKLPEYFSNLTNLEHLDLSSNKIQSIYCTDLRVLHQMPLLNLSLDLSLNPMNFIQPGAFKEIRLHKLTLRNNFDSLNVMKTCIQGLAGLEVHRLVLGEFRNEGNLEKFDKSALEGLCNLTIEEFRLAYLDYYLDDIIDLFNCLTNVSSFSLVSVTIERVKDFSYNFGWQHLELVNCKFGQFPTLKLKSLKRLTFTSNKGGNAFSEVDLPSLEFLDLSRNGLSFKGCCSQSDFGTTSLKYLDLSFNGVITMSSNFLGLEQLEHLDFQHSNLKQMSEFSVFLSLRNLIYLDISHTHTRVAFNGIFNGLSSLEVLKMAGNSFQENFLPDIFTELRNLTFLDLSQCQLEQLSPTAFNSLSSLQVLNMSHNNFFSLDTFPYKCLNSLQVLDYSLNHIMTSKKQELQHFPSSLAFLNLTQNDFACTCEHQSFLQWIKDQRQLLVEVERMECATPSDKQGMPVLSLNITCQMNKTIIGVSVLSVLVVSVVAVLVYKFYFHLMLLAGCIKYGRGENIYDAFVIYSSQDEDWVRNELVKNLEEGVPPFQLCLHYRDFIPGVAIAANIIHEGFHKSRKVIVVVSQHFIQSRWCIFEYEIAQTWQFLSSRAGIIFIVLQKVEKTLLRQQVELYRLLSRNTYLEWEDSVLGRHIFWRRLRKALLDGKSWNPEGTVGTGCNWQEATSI
Target sequence (Q99836 whole entry, looked up): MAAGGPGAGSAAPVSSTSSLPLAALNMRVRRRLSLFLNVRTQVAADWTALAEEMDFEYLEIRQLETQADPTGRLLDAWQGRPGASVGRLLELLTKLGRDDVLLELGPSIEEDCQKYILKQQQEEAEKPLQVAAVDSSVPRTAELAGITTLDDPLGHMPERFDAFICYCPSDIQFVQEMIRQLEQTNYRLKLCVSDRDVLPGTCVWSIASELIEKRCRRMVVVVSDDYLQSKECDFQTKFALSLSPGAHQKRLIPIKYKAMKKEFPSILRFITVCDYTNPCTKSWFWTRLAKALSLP
IDE act – IDE (human) activation, cell-based | HEK cells, FAbeta-B cleavage, fluorescence polarization; 0% vehicle, 100% cell-free pure enzyme wells | activation, % at 5.96 µM | 340,000 tested, 0.073% active | AID 493087;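 active = activation above the mean of all tested compounds plus 3 SD, set per screening campaign, cut at about 17% in these data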
IDE inh – cellular human IDE inhibition; P14735; HEK cells, FAbetaB cleavage, fluorescence polarization; inhibition, % at 5.59 µM; 320,000 tested, 0.41% active; AID 434962;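 active = percent inhibition above the average of all tested compounds plus 3 SD, set per screening campaign, cut at about 16% in these data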;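 note: IDE supplied by intact live HEK cells; FP after avidin binding of uncleaved biotin substrate so inhibition keeps polarization high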
IDE cell inh cf – confirmation of human insulin-degrading enzyme inhibitors in cells; shares compounds with IDE inh; inhibition, % at 5.59 µM; HEK cells, FAbetaB cleavage, fluorescence polarization; 1,200 tested, 51% active; AID 435028;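 active = mean inhibition across triplicate wells above the cutoff set by the earlier primary insulin-degrading enzyme screen, cut at about 16% in these data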
HEK cytotox – HEK cell cytotoxicity, counter-screen for IDE inhibitors; HEK293 cytotoxicity, ATP luminescence; 1,200 tested, 28% active; inhibition, % at 5.59 µM; shares compounds with IDE inh; in the data active = inhibition above about 22%
TLR9-MyD88 cf – confirmation of human TLR9-MyD88 binding inhibitors; CHO TLR9/MyD88 BLA complementation, CCF4 FRET ratio; inhibition, % at 4.98 µM; shares compounds with TLR9-MyD88 inh; 680 tested, 51% active; AID 540250;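 active = mean inhibition across three repeats above about 21% taken from the earlier screen, limit read from the data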;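 note: blue over green emission ratio reports constitutive TLR9 MyD88 association via BLA complementation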
BLA counter-1 – non-selective beta-lactamase inhibitors in TLR9-MyD88 counter-screen; CHO-BLA cells, CCF4 FRET ratio, BLA reporter; shares compounds with TLR9-MyD88 inh; AID 540251; 680 tested, 7% active; inhibition, % at 4.98 µM;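 active = mean inhibition above a 50% cutoff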;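 note: counterscreen of TLR9-MyD88 hits on CMV-driven BLA in CHO-K1 cells; higher means less blue over green ratio so more BLA blockade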
TLR9 CHO cytotox – CHO cell toxicity counter-screen for TLR9-MyD88 inhibitors; shares compounds with TLR9-MyD88 inh; TLR9-MyD88 CHO cells cytotoxicity, luminescence; inhibition, % at 4.98 µM; 680 tested, 39% active; AID 588336; in the data active = inhibition above about 11%
NOD2-RIPK2 conf – NOD2-RIPK2 interaction inhibition confirmed; 1,200 tested, 70% active; CHO cells, NOD2-RIPK2 BLA complementation, CCF4 FRET; AID 624370; shares compounds with NOD2-RIPK2 inh; inhibition, % at 4.98 µM;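 active = mean inhibition across replicates above a set limit taken from the earlier primary screen, cut at about 21% in these data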
BLA counter-2 – counter-screen for NOD2-RIPK2 interaction inhibitors: BLA reporter | inhibition, % at 4.98 µM | CHO BLA reporter, CCF4 FRET ratio, counterscreen | 1,200 tested, 57% active | shares compounds with NOD2-RIPK2 inh;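 active = mean inhibition above the low-control mean inhibition plus three low-control SD, cut at about 11% in these data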
Numbers stand for hits; – = inactive; · = no result shown. Most compounds without a hit are left out; they make up all but 0.86% or so of the library.

SMILES	TLR9-MyD88 inh	NOD2-RIPK2 inh	TLR4-MyD88 BLA	IDE act	IDE inh	NOD2-RIPK2 conf	BLA counter-2	others
CCOC(=O)[C@]12Cc3cc(Cl)ccc3[C@H]1N(C1CCCCC1)C(=O)c1ccccc12	·	66	·	·	·	68	–
CCC1(CC)C(=O)C=CNC1=O	–	–	·	–	–	·	·
Cc1cc(N(CCCl)CCCl)ccc1C=Cc1ccncn1	32	40	·	–	·	26	31	TLR9-MyD88 cf=–;BLA counter-1=–;TLR9 CHO cytotox=–
CCCCCN1C(=O)c2cc(OC)ccc2[C@@]2(C(=O)OCC)Cc3cc(Cl)ccc3[C@@H]12	·	46	·	·	·	44	–
CC(Cc1ccccc1)NC(=O)CCCCC(=O)NC(C)Cc1ccccc1 (configuration not stated)	–	–	·	–	–	·	·
COc1ccc(C[C@H]2NC[C@H](O)[C@H]2OC(C)=O)cc1	–	26	·	–	–	29	–
CCCCn1c(O)c(C(CC)=Nc2cccc(C(=O)O)c2)c(=O)[nH]c1=O	–	–	–	–	–	·	·
O=C(Cc1ccccc1)N1CCN(Cc2ccccn2)CC1	–	–	–	–	–	·	·
C[n+]1c(-c2ccccc2)c2cc(N)ccc2c2ccc(N)cc21	–	28	·	–	–	–	–
CN(C)[C@@H]1C(=O)C(C(N)=O)=C(O)[C@@]2(O)C(=O)C3=C(O)c4c(O)cccc4[C@@](C)(O)[C@H]3C[C@@H]12	·	·	·	·	–	·	·
CN1C2CCC1/C(=C/c1ccccn1)C(=O)/C2=C\c1ccccn1	24	30	–	–	–	42	–	TLR9-MyD88 cf=–;BLA counter-1=–;TLR9 CHO cytotox=99
CCOC(=O)[C@]12Cc3cc(OC)ccc3[C@H]1N(C1CCCCC1)C(=O)c1ccccc12	·	50	·	·	·	62	–
Nc1ccc2ccc3cccc[n+]3c2c1	26	23	·	46	–	31	36	TLR9-MyD88 cf=–;BLA counter-1=–;TLR9 CHO cytotox=–
CC1CCCN(C(=O)CCl)C1 (configuration not stated)	–	–	–	–	–	·	·
O=[N+]([O-])c1cccc(C2N3CCCN23)c1 (configuration not stated)	–	–	–	–	–	·	·
COC(=O)[C@@H]1[C@@H](C(=O)OC)C2(c3ccccc3-c3ccccc32)N(c2ccc(Cl)cc2)N1C#N	–	71	–	–	–	68	–
CC1CC(C)CC(C)C(O)C(C#N)=CC=CCC(C2CCCC2C(=O)O)OC(=O)CC(O)C(C)C1 (configuration not stated)	–	30	·	–	·	28	–
COc1ccc(C2C(C(=O)N3CCC4(CC3)OCCO4)c3cc(OC)c(OC)cc3C(=O)N2C)cc1 (configuration not stated)	–	–	–	–	–	·	·
COc1cc(/C=C/c2nc3ccccc3c(=O)n2-c2cccc(O)c2)ccc1O	–	21	·	–	65	–	14	IDE cell inh cf=153;HEK cytotox=–
COc1ccc(N=Cc2c(O)n(Cc3cccs3)c(=O)[nH]c2=O)cc1	–	–	–	–	–	·	·
C=C1C(=O)OC2CC3(C)OC3C3OC3C3=CC(OC3=O)C12 (configuration not stated)	·	44	·	·	·	67	18
O=C1NC2C(O)C(O)C(O)C(O)C2c2cc3c(c(O)c21)OCO3 (configuration not stated)	–	22	·	–	·	29	–
COC(=O)C1=C(c2ccc3ccccc3c2)C[C@@H]2CC[C@H]1N2C	–	–	·	–	–	·	·
N#CC(C#N)=Cc1ccc(-c2ccccc2)o1	·	·	–	·	–	·	·
C=C(COC(=O)CCC(=O)O)CC1CC(O)[C@]2(C)OC3CC4OC5C[C@]6(C)O[C@]7(C)CCC8OC9C[C@]%10(C)OC%11C(C)=CC(=O)OC%11CC%10OC9C[C@@H](C)C8OC7CC6O[C@]5(C)C/C=C\C4OC3CC2O1 (some centres not stated)	–	–	·	–	–	·	·
SMILES	TLR9-MyD88 inh	NOD2-RIPK2 inh	TLR4-MyD88 BLA	IDE act	IDE inh	NOD2-RIPK2 conf	BLA counter-2	others
COP(=S)(OC)c1c(C)nn(CCC#N)c1NC(=O)c1ccc(Cl)cc1	–	–	·	–	–	·	·
O=C(O)CCn1cc(C=C2C(=O)NC(=S)NC2=O)c(-c2cccc(Cl)c2)n1	–	–	–	–	–	·	·
COC(=O)C1=C(C(=O)OC)C2OC1c1cc3ccccc3cc12	–	88	·	–	·	86	19
CCOC(=O)[C@]12Cc3cc(Cl)ccc3[C@H]1N(C)C(=O)c1ccccc12	·	–	·	·	·	·	·
CCOC(=O)[C@]12Cc3cc(Cl)ccc3[C@H]1N(CC(=O)OC)C(=O)c1ccccc12	·	–	·	·	·	·	·
CCOC(=O)[C@]12Cc3cc(OC)ccc3[C@H]1N(C)C(=O)c1ccccc12	·	–	·	·	·	·	·
CCCCN(Cc1ccccc1)C1CCN(CCc2ccccc2)CC1	–	–	–	–	–	·	·
CN(C(=O)Cc1ccc(Cl)c(Cl)c1)C(CN1CCCC1)c1cccc(OCC(=O)O)c1 (configuration not stated)	23	–	·	–	–	·	·	TLR9-MyD88 cf=–;BLA counter-1=–;TLR9 CHO cytotox=–
O=C1NC2C(=CC(O)C(O)C2O)c2cc3c(c(O)c21)OCO3 (configuration not stated)	–	30	·	–	·	27	–
CC1=C(O)C(=O)C=C2C1=CC=C1C2(C)CCC2(C)C3CC(C)(C(=O)O)CCC3(C)CCC12C (configuration not stated)	29	81	·	–	·	81	–	TLR9-MyD88 cf=50;BLA counter-1=–;TLR9 CHO cytotox=98
C=C1C(=O)OC2CC3(C)OC3CCC(C)=CC(OC(C)=O)C12 (configuration not stated)	–	–	·	–	·	·	·
Cn1c(O)c(/C=C2\C=Nc3ccc(Br)cc32)c(=O)n(C)c1=O	–	–	·	–	–	·	·
CCOC(=O)[C@]12Cc3cc(Cl)ccc3[C@H]1N(C(C)C)C(=O)c1ccccc12	·	30	·	·	·	67	–
O=C1NC2C(=CC(O)C(O)C2O)c2cc3c(cc21)OCO3 (configuration not stated)	–	–	·	–	·	·	·
